Experimental findings from PubChem BioAssay AID743279 (National Center for Advancing Translational Sciences (NCATS), 2014) are described below.

Molecules are shown by their SMILES. In all, about 360,000 compounds went through this assay and about 17,000 (4.7%) were called active. About 5% were inconclusive and are not listed. Rule as the data show it: active = activity change below about -50%; inconclusive = mostly about -30% to -49%; inactive = weaker than that. The full list was thinned out, with actives kept by preference.
% is scaled to controls: 0 for no effect and ±100 for the full control effect.

The nature of the assay: qHTS for Inhibitors of Inflammasome Signaling: IL-1-beta AlphaLISA Primary Screen. To be noted: THP-1 LPS/ATP IL-1B secretion, 16 h; at 57.5 µM, active compounds read low. Summed up: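 Secreted IL-1B measured by AlphaLISA bead assay after 16 h compound exposure of THP-1 cells; compounds (final up to 57.5 uM) added 1 h before LPS (250 ng/mL) and ATP (1.25 mM) stimulation; lower signal means less secretion.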
For orientation: qHTS replaces the single test concentration by a dilution series.
`Cn1c(=O)[nH]c2c(c(C(=O)O)nn2C)c1=O`: the activity change is -10.6% (inactive).
Under `O=C(CN(C(=O)CCC(=O)Nc1nccs1)c1ccc(F)cc1)NCc1ccc2c(c1)OCO2` stands -10.1% (inactive); under `CCCCc1nccn1CCn1ccnc1CCCC`, -1.41% (inactive); under `COc1cc(OC)nc(S(C)(=O)=O)n1`, -95.5% (active).
As for `COc1cccc(CN(C)CC(=O)NCc2ccccc2Cl)c1OC`, the figure is 1.26% (inactive).
As for `CC(Oc1ccc(Cl)cc1)c1ccnn1S(C)(=O)=O` (stereo not given), the figure is -4.95% (inactive).
Consider `Cc1ccccc1C(CC(=O)c1cccs1)C(C#N)C#N` (stereo not given), for which the activity change is -107% (active).
In the case of `OC(c1cc(Cl)cc(Cl)c1)c1ncc(-c2ccccc2C(F)(F)F)[nH]1` (stereo not given), the activity change was -7.73% (inactive).
As for `CC(CCc1ccccc1)NC(=O)c1cnc(Cl)c(Cl)c1` (stereo not given), the figure is 12.3% (inactive).
Under `CC(CC(=O)O)C(=O)c1ccc(Cl)c([N+](=O)[O-])c1` (stereo not given) stands -17.6% (inactive).
Under `N#Cc1c(N)nc2c3c(sc(=N)c2c1N)NC(=O)CC3c1ccccc1Cl` (stereo not given) stands 36.3% (inactive); under `N#Cc1ccc(OCc2nnc(-c3ccc([N+](=O)[O-])cc3)o2)cc1`, -1.57% (inactive); under `CC(C)(C)Nc1nc(-c2ccccn2)nc2ccccc12`, -9.69% (inactive).
In the case of `C=CCn1c2c(c3ccccc31)CCC2`, the activity change was 0% (inactive).
As for `Cc1ccc(CN2CCC(n3nccc3NC(=O)CCCc3ccccc3)CC2)o1`, the figure is 0% (inactive); as for `Cc1cccc(NC(=O)COC(=O)CCc2ccccc2)c1C`, 5.72% (inactive); as for `COc1ccc(-c2nc3cnccn3c2NC(C)(C)CC(C)(C)C)cc1O`, -71.3% (active).
Under `CC(OC(=O)c1ccc2ccccc2n1)C(=O)c1ccccc1` (stereo not given) stands 14.9% (inactive).
Under `CSc1cccc(NC(=O)CSc2ccccc2)c1` stands -2.08% (inactive).
In the case of `O=C1OCCN1C(=O)[C@H]1[C@H](c2ccc(Cl)cc2)C(c2cccc(Cl)c2)=NN1c1ccc(Br)cc1`, the activity change was -23.1% (inactive).
For `Cc1ccc(NC(=S)NC(NC(=O)Cc2cccc3ccccc23)C(Cl)(Cl)Cl)cc1` (stereo not given), the activity change was 1.31% (inactive).
As for `CCOC(=O)N1CCN(CCC(=O)Nc2ccccc2)CC1`, the figure is -4.73% (inactive); as for `Cc1ccc(Cn2cc(CN3CC(N4CCN(C)CC4)CS3(=O)=O)nn2)cc1` (stereo not given), 1.38% (inactive); as for `CCOc1ccccc1NS(=O)(=O)c1c[nH]c(C(=O)OC)c1`, 5.96% (inactive).
As for `CC(C)C1CC2=C(C(=O)OC(C)(C)O2)C(c2ccc(F)cc2)O1` (stereo not given), the figure is 43.5% (inactive); as for `CN1CCN(c2ccncc2S(=O)(=O)N2CCCC2)CC1`, 21.6% (inactive); as for `COc1ccc(CC(N)c2csc(NC(=O)NC(c3ccccc3)c3ccccc3)n2)cc1` (stereo not given), -61.5% (active).
As for `CCCCn1c(N)c(N(CCOC)C(=O)c2sc3ccccc3c2Cl)c(=O)[nH]c1=O`, the figure is -21.6% (inactive).
For the compound `CCOCCC(=O)Nc1ccc2c(c1)c(=O)n(C)n2-c1ccc2ccccc2c1`, the activity change was 87.4% (inactive).
Under `CCOc1ccc(-n2c(N)c(C(=O)NCC3CCCO3)sc2=S)cc1` (stereo not given) stands -28.6% (inactive); under `Cc1c(NC(=O)c2coc(=O)c(Br)c2)c(=O)n(-c2ccccc2)n1C`, -72.5% (active); under `C=CCNC(=O)/C(=C\c1cccc([N+](=O)[O-])c1)NC(=O)c1ccccc1`, 11.9% (inactive).
As for `OCCNc1nc(Nc2ccc(Cl)c(Cl)c2)nc2ccccc12`, the figure is -92.5% (active); as for `Cc1ccc(S(=O)(=O)N2[C@@H](Cc3ccccc3)CO[C@H]2CC(=O)OCc2ccccc2)cc1`, -0.839% (inactive); as for `Cc1ccc(Nc2ccccc2N)cc1`, -70% (active).
Under `Cc1ccc(S(=O)(=O)N2CCC(=O)N([C@H](COCc3ccccc3)Cc3ccccc3)CC2)cc1` stands 13.2% (inactive).
`O=C(NCc1ccc(Cl)c(Cl)c1)c1cccnc1`: the activity change is 3.6% (inactive).
For the compound `Cc1ccc(-n2cnc3ncnc(-c4ccccc4)c32)cc1`, the activity change is -9.14% (inactive).
In the case of `O=C(O)c1ccc(F)c(S(=O)(=O)Nc2ccccc2)c1`, the activity change was 0% (inactive).
As to `CCC(C)(C)c1ccc(OCC(=O)N(C)C)c(C(C)(C)CC)c1`, the activity change is -90.9% (active).
As for `Cc1nc(N2CCC(C)CC2)c2c(C)c(C(=O)Nc3cc(F)ccc3C)sc2n1`, the figure is -93.6% (active); as for `Oc1[nH]c2ccccc2c1N=Nc1c(F)c(F)c(F)c(F)c1F`, -7.81% (inactive); as for `Cc1c(NS(=O)(=O)c2ccc(NC3CCCC3)c([N+](=O)[O-])c2)c(=O)n(-c2ccccc2)n1C`, -9.94% (inactive).
Under `Nc1ncnc2c1ncn2[C@@H]1O[C@H](CNC(=O)[C@H](N)Cc2cccnc2)[C@@H](O)[C@H]1O` stands -4.6% (inactive); under `COc1ccc(Cl)cc1-c1cc(C(=O)Nc2cc(OC)c(OC)c(OC)c2)[nH]n1`, -10.3% (inactive).
As for `CCOc1cc(C(=O)O)ccc1OCCOc1ccccc1`, the activity change is 4.78% (inactive).
As for `CN(C)C1CN(Cc2cn(Cc3ccccc3)nn2)S(=O)(=O)C1` (stereo not given), the figure is -13.3% (inactive).
As for `COc1ccc(Cl)cc1C=CC=Nc1ccc(S(N)(=O)=O)cc1`, the figure is -101% (active); as for `COC(=O)C[C@H]1C[C@@H]2c3cc(N(C)C)ccc3O[C@@H]2[C@H](CO)O1`, 13.8% (inactive); as for `COc1cc(/C=N/NC(=O)Cc2ccccc2)cc(OC)c1OC`, 11.4% (inactive).
As for `CN(C)c1ccc(CNC(=O)CN2C(=O)COc3ccc(S(=O)(=O)N4CCCC4)cc32)cc1`, the figure is 12.9% (inactive); as for `CC(C)(COC(=O)Nc1ccccc1)COC(=O)Nc1ccccc1`, -50.5% (active).
Turning to `COC(=O)C1=CN(Cc2ccc(OC)c(OC)c2)C=C(C(=O)OC)C1c1cccs1`, the activity change was 17.5% (inactive).
As for `S=C(NCC1COc2ccccc2O1)Nc1ccc(Br)cc1` (stereo not given), the figure is 0% (inactive).
As for `COc1ccc(OC)c(C(O)c2ncc(-c3cccc(C(F)(F)F)c3)[nH]2)c1` (stereo not given), the figure is 0% (inactive).
